Laboratory results: PubChem BioAssay
Activity calls are given as the source filed them.

Columns and labels:
Albumin (Bos taurus) = Albumin (Bos taurus) (UniProt P02769); experiment: compounds binding labelled BSA control protein – biochemical, small-molecule microarray, Alexa647 label, 635/667 nm fluorescence, artefact control for SMM control protein annotation, profiling panel (AID 1118); conditions: BSA-A647 binding, fluorescence 635 nm, higher = more signal;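 also: score merges 667 nm emission intensity and signal-to-noise per printed compound spot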
Chain of Albumin (Bos taurus) (P02769 whole entry, looked up): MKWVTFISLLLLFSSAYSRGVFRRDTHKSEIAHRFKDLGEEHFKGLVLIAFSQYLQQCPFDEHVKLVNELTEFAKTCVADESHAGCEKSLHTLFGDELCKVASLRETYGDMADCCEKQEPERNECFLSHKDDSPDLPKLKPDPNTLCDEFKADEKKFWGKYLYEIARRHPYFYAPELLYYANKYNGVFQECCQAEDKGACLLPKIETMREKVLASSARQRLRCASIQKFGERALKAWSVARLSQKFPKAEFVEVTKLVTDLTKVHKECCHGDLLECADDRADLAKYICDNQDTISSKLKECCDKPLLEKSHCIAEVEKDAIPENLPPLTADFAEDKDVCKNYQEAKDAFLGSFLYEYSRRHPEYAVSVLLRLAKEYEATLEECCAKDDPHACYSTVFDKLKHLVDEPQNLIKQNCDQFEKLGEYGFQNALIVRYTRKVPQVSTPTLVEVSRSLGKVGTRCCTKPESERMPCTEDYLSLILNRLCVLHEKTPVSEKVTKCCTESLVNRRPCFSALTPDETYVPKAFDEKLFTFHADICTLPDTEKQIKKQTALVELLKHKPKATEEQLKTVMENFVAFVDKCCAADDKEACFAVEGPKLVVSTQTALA

[1] = probe aXIP binding to arrayed compounds – biochemical, NeuroSMM set, 635/667 nm fluorescence, primary screen (AID 1119); conditions: small-molecule microarray, higher = more signal, called active from +8 up or from −8 down;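 also: probe is the protein aXip251-270 applied at 1 µg/mL to compound-printed slides; binding of probe to printed compounds measured as 667 nm fluorescence plus signal to noise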
[2] = probe aNOTCH3 binding on compound microarray – biochemical, small-molecule microarray, 635/667 nm fluorescence, primary screen (AID 1120); conditions: higher = more signal;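 also: probe is a biotin-tagged antibody raised against NOTCH3 rather than NOTCH3 protein; score merges spot fluorescence near 667 nm with spot signal to noise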
[3] = probe aNOTCH2 binding on compound microarray – biochemical, small-molecule microarray, 635/667 nm fluorescence, primary screen (AID 1121); conditions: higher = more signal;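 also: score merges feature fluorescence read at 667 nm with its signal to noise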
[4] = biological target: Carbonic anhydrase 2 (Homo sapiens) (UniProt P00918); experiment: compounds binding carbonic anhydrase 2 – biochemical, small-molecule microarray, Alexa647-labelled CAII, profiling panel (AID 1122); conditions: CAII-A647 binding fluorescence, higher = more signal
[5] = COS7 lysate on small-molecule microarray, probe aHis, 635 nm (AID 1123); conditions: COS7 cell lysate, fluorescence, higher = more signal;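 also: z-score combines 667nm fluorescence intensity with signal-to-noise per printed compound spot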
[6] = probe aLAP1 signal on lysate-treated microarray – cell lysate, small-molecule microarray, COS7 lysate, primary screen (AID 1124); conditions: probe aLAP1, fluorescence, higher = more signal;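 also: lysate comes from COS7 cells expressing LAP1 and is applied at 0.3 µg/mL; score merges spot fluorescence near 667 nm with signal-to-noise over triplicate slides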
Sam68 (KHDRBS1) = experiment: compounds binding KHDRBS1 protein – biochemical, small-molecule microarray, 635 nm fluorescence, primary screen (AID 1125); conditions: higher = more signal;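 also: score merges 667 nm channel intensity with signal to noise over triplicate slides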
[7] = tested on: Chordin-like protein 2 (CHRDL2); experiment: compounds binding chordin-like 2 – biochemical, small-molecule microarray, 635 nm fluorescence, primary screen (AID 1126); conditions: fluorescence 635 nm, higher = more signal;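 also: printed compound slides probed with Chrdl2 protein at 4 µg/mL for 1 h at 4 C; score merges 667 nm emission intensity with signal to noise over three replicate slides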
[8] = biological target: Concanavalin-A (Canavalia ensiformis) (UniProt P02866); experiment: compounds binding concanavalin A lectin – biochemical, small-molecule microarray, Alexa647 label, 635 nm, artefact control for SMM control protein annotation, primary screen (AID 1127); conditions: ConA-A647 binding fluorescence, higher = more signal;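 also: z combines 667 nm emission intensity with signal-to-noise across three replicate slides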
Chain of Concanavalin-A (Canavalia ensiformis) (P02866 whole entry, looked up): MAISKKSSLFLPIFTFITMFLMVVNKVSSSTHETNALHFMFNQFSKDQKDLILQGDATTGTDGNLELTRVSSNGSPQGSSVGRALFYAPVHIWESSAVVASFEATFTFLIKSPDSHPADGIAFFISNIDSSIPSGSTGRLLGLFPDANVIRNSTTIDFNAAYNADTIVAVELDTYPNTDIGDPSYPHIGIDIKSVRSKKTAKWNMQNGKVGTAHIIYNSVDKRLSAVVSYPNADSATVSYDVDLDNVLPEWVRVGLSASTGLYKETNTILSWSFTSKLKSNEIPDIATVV

[9] = compounds binding Alexa647 anti-His antibody – biochemical, small-molecule microarray, 635 nm fluorescence, artefact control for SMM control protein annotation, primary screen (AID 1128); conditions: higher = more signal;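 also: score merges feature fluorescence with signal-to-noise for each printed compound spot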
[10] = tested on: Human papillomavirus type 1a E7 protein (residues 1-88); experiment: HPV1a E7 small-molecule binders, primary screen, biochemical, small-molecule microarray, residues 1-88, 635 nm (AID 1129); conditions: small-molecule microarray binding, fluorescence 635 nm; higher = more signal
[11] = biological target: Focal adhesion kinase 1 (Homo sapiens) (UniProt Q05397); experiment: PTK2 protein binding on printed compound slides – biochemical, small-molecule microarray, 635/667 nm fluorescence, BSA, DTT, primary screen (AID 1130); conditions: 635 nm fluorescence, higher = more signal;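 also: composite of spot emission at 667 nm and signal to noise over triplicate slides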
Chain of Focal adhesion kinase 1 (Homo sapiens) (Q05397 whole entry, looked up): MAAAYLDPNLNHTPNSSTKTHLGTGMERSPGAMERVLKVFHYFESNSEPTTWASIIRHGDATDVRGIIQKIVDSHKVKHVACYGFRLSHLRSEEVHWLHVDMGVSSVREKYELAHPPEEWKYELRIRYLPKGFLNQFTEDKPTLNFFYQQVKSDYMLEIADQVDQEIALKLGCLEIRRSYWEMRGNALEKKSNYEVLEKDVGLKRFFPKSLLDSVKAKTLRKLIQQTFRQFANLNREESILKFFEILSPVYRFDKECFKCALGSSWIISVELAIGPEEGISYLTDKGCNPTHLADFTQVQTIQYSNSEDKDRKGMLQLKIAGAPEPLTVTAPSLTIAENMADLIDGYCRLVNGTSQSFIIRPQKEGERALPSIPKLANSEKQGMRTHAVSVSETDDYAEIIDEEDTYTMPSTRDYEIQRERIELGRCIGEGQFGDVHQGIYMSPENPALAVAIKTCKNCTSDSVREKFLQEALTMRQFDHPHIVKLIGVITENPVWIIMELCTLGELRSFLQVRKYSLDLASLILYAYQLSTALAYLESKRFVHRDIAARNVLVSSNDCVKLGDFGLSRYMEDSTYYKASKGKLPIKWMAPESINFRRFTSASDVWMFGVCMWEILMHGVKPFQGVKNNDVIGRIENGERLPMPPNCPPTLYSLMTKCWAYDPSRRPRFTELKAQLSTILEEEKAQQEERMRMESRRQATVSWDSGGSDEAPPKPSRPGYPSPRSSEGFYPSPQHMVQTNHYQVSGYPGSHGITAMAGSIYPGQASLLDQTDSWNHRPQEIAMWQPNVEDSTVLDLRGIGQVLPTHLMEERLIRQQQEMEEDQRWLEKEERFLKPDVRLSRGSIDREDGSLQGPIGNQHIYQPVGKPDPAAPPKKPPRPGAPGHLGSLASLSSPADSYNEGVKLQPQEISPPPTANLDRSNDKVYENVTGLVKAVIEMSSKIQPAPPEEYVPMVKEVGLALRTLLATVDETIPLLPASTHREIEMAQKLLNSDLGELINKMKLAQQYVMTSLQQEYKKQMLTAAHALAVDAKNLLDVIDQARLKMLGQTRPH

[12] = tested on: Fibrinogen (Alexa647-labelled); experiment: Alexa647-fibrinogen binding to printed small molecules – biochemical, small-molecule microarray, 635/667 nm fluorescence, artefact control for SMM control-protein annotation, profiling panel (AID 1131); conditions: fibrinogen-A647 binding fluorescence, higher = more signal;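 also: z-score merges 667 nm fluorescence with per-spot signal-to-noise over triplicate slides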
[13] = biological target: Follistatin (Homo sapiens) (UniProt P19883); experiment: FST protein binding to printed compounds – biochemical, small-molecule microarray, 635/667 nm fluorescence, primary screen (AID 1132); conditions: 635 nm fluorescence, higher = more signal
Chain of Follistatin (Homo sapiens) (P19883 whole entry, looked up): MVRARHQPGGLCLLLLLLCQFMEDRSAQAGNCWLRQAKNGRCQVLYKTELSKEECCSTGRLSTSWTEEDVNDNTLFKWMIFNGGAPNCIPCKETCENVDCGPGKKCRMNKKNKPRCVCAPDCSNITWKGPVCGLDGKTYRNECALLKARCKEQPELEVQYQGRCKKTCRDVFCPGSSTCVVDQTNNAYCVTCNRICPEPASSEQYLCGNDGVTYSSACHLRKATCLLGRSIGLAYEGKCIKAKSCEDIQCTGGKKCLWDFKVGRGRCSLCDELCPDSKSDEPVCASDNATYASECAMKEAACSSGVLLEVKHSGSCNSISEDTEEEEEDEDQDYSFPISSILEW

[14] = biological target: Fibroblast growth factor 2 (Homo sapiens) (UniProt P09038); experiment: basic fibroblast growth factor binding to printed compounds – biochemical, small-molecule microarray, 635/667 nm fluorescence, primary screen (AID 1133); conditions: FGF2, fluorescence 635/667, higher = more signal
Chain of Fibroblast growth factor 2 (Homo sapiens) (P09038 whole entry, looked up): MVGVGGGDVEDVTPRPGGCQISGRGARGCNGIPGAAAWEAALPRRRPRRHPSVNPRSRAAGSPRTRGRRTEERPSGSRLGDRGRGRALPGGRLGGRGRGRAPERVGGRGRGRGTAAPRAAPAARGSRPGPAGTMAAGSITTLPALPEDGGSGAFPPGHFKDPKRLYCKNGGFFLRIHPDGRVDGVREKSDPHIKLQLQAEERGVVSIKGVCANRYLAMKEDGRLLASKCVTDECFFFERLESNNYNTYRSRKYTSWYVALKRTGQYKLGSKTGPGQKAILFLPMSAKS

[15] = JC-1 mitochondrial potential readout, lung cancer cells – cell-based, A549, JC-1 fluorescence, basal, 24 h, 100 nL, profiling panel (AID 1138); conditions: higher = more signal;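 also: A549 lung adenocarcinoma cells under basal conditions with no added stimulus; test concentration not given here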
Lefty1 = Lefty1 protein binding to printed compounds – biochemical, small-molecule microarray, 635/667 nm fluorescence, primary screen (AID 1139); conditions: fluorescence 635/667, higher = more signal
[16] = tested on: wheat germ agglutinin (Triticum aestivum), Alexa647-labelled; experiment: Alexa647-WGA lectin binding to printed small molecules – biochemical, small-molecule microarray, 635/667 nm fluorescence, artefact control for SMM control-protein annotation, profiling panel (AID 1140); conditions: WGA-A647 binding, 635 nm fluorescence, higher = more signal;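 also: score merges 667 nm feature emission with signal to noise over triplicate slides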
[17] = biological target: Luciferin 4-monooxygenase (Photinus pyralis) (UniProt P08659); experiment: inhibition of purified Photinus pyralis luciferase – biochemical, luminescence, purified enzyme, 2006 set, primary screen (AID 1141); conditions: purified firefly luciferase, SteadyGlo luminescence, 30 min; higher = more signal, called active from +8 up or from −8 down;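 also: cell-free assay with purified firefly luciferase at 100 ng per well in PBS; test concentration not given here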
Chain of Luciferin 4-monooxygenase (Photinus pyralis) (P08659 whole entry, looked up): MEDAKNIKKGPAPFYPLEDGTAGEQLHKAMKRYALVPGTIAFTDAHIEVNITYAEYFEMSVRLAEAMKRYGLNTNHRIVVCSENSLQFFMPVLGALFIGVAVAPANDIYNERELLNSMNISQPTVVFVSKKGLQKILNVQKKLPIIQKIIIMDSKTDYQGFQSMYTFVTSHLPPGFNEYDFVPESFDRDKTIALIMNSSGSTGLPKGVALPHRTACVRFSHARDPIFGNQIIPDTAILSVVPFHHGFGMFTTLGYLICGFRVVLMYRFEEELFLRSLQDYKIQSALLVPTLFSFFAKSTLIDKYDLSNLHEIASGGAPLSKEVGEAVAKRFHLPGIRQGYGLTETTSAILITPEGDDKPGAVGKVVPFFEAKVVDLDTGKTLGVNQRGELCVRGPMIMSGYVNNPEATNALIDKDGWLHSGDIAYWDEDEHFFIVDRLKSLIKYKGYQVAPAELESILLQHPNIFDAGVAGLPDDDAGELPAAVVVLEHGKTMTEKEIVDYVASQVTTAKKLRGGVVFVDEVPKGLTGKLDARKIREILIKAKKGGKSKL

Row | Compound | composite z-score (Albumin (Bos taurus)) | composite Z-score [1] | composite z-score [2] | composite z-score [3] | composite z-score [4] | composite z-score [5] | composite z-score [6] | composite z-score (Sam68 (KHDRBS1)) | composite z-score [7] | composite z-score [8] | composite z-score [9] | composite z-score [10] | composite z-score [11] | composite z-score [12] | composite z-score [13] | composite z-score [14] | z-score [15] | composite z-score (Lefty1) | composite z-score [16] | z-score [17]
1 | CCN1C(=O)[C@H]2[C@H]3[C@H](O)[C@H](O)CC(=NOCC=C(C)CCC=C(C)C)[C@@H]3CC[C@H]2C1=O | 0.44 | -0.496 (inactive) | 0.144 | -0.118 | 0.0577 | 0.162 | 0.39 | 1.25 | 1.39 | 0.13 | 0.521 | 0.344 | -0.0746 | 0.493 | 1.31 | 1.01 | -0.717 | 1.23 | -0.207 | 0.146 (inactive)
2 | COC(=O)[C@@H]1CC[C@H](C)[C@@H](c2ccc(Br)cc2)N1C(=O)C(F)(F)F | -0.591 | -0.225 (inactive) | -0.232 | -0.1 | -0.292 | 0.23 | 0.0015 | -0.412 | -0.183 | -0.317 | -0.0497 | -1.42 | -0.0957 | -0.0695 | -0.202 | -0.0514 | 0.0789 | -0.125 | -0.321 | -0.1 (inactive)
3 | CC(C)(C)N1C(=O)[C@H]2[C@H]3[C@H](O)[C@H](O)CC(=NOC[C@@H](O)COCc4ccco4)[C@H]3CC[C@H]2C1=O | 0.383 | -0.0443 (inactive) | -0.128 | -0.117 | 0.282 | 0.327 | 0.72 | 0.396 | 0.479 | 0.315 | 0.606 | 0.237 | -0.136 | 0.0824 | -0.22 | 0.249 | 0.0624 | -0.0429 | 0.495 | -0.011 (inactive)
4 | O=C1C2=CC[C@H]3C(=O)N(C[C@@H]4CCCO4)C(=O)[C@H]3[C@H]2[C@H](O)[C@@H]2O[C@H]12 | 0.335 | -0.275 (inactive) | -0.183 | -0.0928 | -0.145 | -0.534 | -0.246 | 0.244 | 0.362 | 0.397 | 0.286 | 0.611 | 0.146 | -0.0182 | 0.0235 | 0.0043 | 0.982 | 0.233 | -0.153 | -0.518 (inactive)
5 | COC(=O)[C@@H]1CC[C@H](C)[C@@H](c2ccc(C)cc2)N1C(=O)c1ccc(C=NOC[C@H]2O[C@H](c3ccccc3)C=C[C@@H]2Oc2ccc(OC)cc2)cc1 | 0.312 | -0.496 (inactive) | 0.0257 | -0.161 | -0.145 | -0.336 | -0.192 | 0.233 | 0.692 | 0.45 | -0.585 | -0.274 | -0.0204 | -0.324 | 0.222 | 0.174 | -0.351 | 0.244 | 0.172 | 1.18 (inactive)
6 | COC(=O)CC=C[C@@H](C)[C@@H](C=NOC[C@@H](O)[C@H]1O[C@@H]2OC(C)(C)O[C@@H]2[C@H]1O)OC | -0.0287 | -0.931 (inactive) | -0.0647 | -0.13 | -0.131 | -0.104 | 0.149 | 0.444 | 0.744 | 0.333 | 1.57 | 0.612 | 0.167 | 0.0843 | 0.834 | 0.943 | 0.0187 | 0.59 | 0.006 | -0.512 (inactive)
7 | C[C@@H]1CC[C@H]2C(=O)OC(Cc3ccccc3)CN2[C@H]1c1ccc(Br)cc1 (stereo not given in full) | 0.525 | -0.014 (inactive) | -0.0362 | -0.198 | 0.186 | 0.712 | 0.509 | 0.64 | 0.257 | 0.494 | 0.227 | 0.238 | -0.0103 | 0.853 | 0.329 | 0.867 | 1.57 | 0.789 | 0.339 | -0.679 (inactive)
8 | C=CCOCC1CN2[C@@H](CC[C@@H](C)[C@@H]2c2ccc(Br)cc2)C(=O)O1 (stereo not given in full) | -0.509 | 0.419 (inactive) | -0.0932 | -0.189 | -0.401 | -0.329 | 0.975 | -0.85 | 0.562 | -0.172 | 0.24 | -0.695 | -0.262 | -0.5 | 0.119 | 0.166 | 1.88 | 0.262 | -0.16 | -0.764 (inactive)
9 | CON=C(C)CCN1CCCc2nc(C)c(C)cc21 | -0.353 | 0.599 (inactive) | 0.0496 | -0.0769 | 0.438 | 1.42 | 0.234 | 1.1 | 0.637 | 0.374 | 1.15 | 0.476 | -0.0211 | 0.613 | 0.632 | 0.653 | 1.45 | 1.05 | 0.201 | 0.267 (inactive)
10 | COC(=O)CC=C[C@@H](C)[C@@H](C=NOC[C@@H](O)COCc1ccco1)NS(=O)(=O)c1ccc(C)cc1 | -1.17 | -0.553 (inactive) | -0.169 | -0.0854 | -0.485 | -1.36 | -0.504 | -0.866 | 1.52 | -2.76 | 0.13 | -1.94 | -0.432 | -1.03 | 1.29 | 0.542 | -0.383 | 0.915 | -0.681 | 0.167 (inactive)
11 | COc1ccc(COC(=O)NN=C2C[C@@H](O)[C@@H](O)[C@@H]3[C@@H]4C(=O)N(C5CCCCC5)C(=O)[C@@H]4CC[C@@H]23)cc1 | 0.157 | -0.218 (inactive) | 0.289 | -0.0256 | -0.143 | 0.0678 | -0.253 | -0.0188 | -0.108 | -0.35 | 0.123 | -0.0517 | 0.0581 | 0.0695 | -0.148 | -0.373 | 0.847 | -0.371 | 0.401 | 0.0242 (inactive)
